This is a sample that favours compounds with a hit; in the whole collection about 1.8% have one here.
VHR inh abs: DUSP3 (human) phosphatase inhibition; AID 1654; inhibition, % at 13.3 µM; recombinant VHR phosphatase, pNPP absorbance; actives 0.52% (n = 290,000); in the data active = inhibition above about 50%
Target sequence (P51452 whole entry, looked up): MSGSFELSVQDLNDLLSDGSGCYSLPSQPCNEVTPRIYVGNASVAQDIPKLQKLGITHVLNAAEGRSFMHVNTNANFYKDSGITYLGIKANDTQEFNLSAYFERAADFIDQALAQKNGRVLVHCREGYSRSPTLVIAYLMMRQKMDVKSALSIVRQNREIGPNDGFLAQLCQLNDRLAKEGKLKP
PfHsp40 rescue: rescue of PfHsp40-mediated yeast toxicity; S. cerevisiae expressing PfHsp40, growth rescue, ATP luminescence; growth rescue, % at 12.5 µM; actives 0.68% (n = 340,000); AID 504582; in the data active = growth rescue above about 28%, passing the limit was not always enough;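 also: yeast W303a lacking pdr1 and pdr3 grown in galactose medium; growth measured after three days at 30 °C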
Sa RN4220 lethal: S. aureus RN4220 growth inhibition; OD600, 16 h; inhibition, % (test concentration not listed); actives 0.33% (n = 330,000); in the data active = inhibition above about 85%
SSB-PriA inh: K. pneumoniae PriA-SSBct interaction inhibition | AlphaScreen SSBct-PriA binding, biotinylated peptide | inhibition, % at 33 µM | actives 0.6% (n = 430,000); in the data active = inhibition mostly above about 37%, no sharp cut-off; inactive = mostly below about 20%
Mtb hypoxia inh: reduces hypoxia-regulated biosensor signal in M. tuberculosis; M. tuberculosis hypoxia-regulated fluorescent reporter, fluorescence; fluorescence inhibition, % (concentration not given with the values); actives 0.1% (n = 300,000); in the data active = fluorescence inhibition mostly above about 23%, no sharp cut-off; inactive = mostly below about 17%
Sa ugtP lethal: compounds lethal to S. aureus RN4220 ugtP deletion mutant; OD600 growth, 16 h; growth inhibition, % (test concentration not listed); actives 0.54% (n = 330,000); AID 1259309; in the data active = growth inhibition above about 68%
Numbers stand for hits; – = inactive; ? = inconclusive; · = not tested or not shown; ! = not confirmed by another sample.

SMILES	VHR inh abs	PfHsp40 rescue	Sa RN4220 lethal	SSB-PriA inh	Mtb hypoxia inh	Sa ugtP lethal
COc1ccc(C(=O)C(C)OC(=O)CNC(=O)c2ccco2)cc1 (stereo unspecified)	·	–	–	–	31	–
COCCN1CCC(CNC(=O)C(=O)Nc2cc(C)on2)CC1	·	·	·	–	·	·
NC(=O)N=Nc1c2[nH]c3ccccc3nc-2c2ccccc12	–	45	·	–	·	·
O=C(CN1C(=O)NC2(CCCc3ccccc32)C1=O)N1CCN(C(=O)c2ccco2)CC1 (stereo unspecified)	54	–	–	–	–	–
CCC(Cc1ccccc1)=NNC(=O)CNC(=O)c1ccc(Cl)cc1Cl	·	·	–	–	–	–
N#CC1(N2CCN(C(=O)c3ccccc3)CC2)CCCCC1	54	–	–	–	–	–
CCOc1ccc(S(=O)(=O)n2cc(F)c(=O)[nH]c2=O)cc1[N+](=O)[O-]	–	–	–	–	–	–
Cc1ccc(NCc2ccc(O)c3ncccc23)cc1	–	–	–	–	–	–
O=C(NC(=S)Nc1ccc(Br)c(Cl)c1)C1CC1	–	–	–	–	–	–
O=C(c1csc(Nc2ccccc2)n1)N1CCN(c2ccccc2F)CC1	·	·	·	26.0	·	·
Cc1ccn2c(NC3CCCCC3)c(-c3cccc(-c4cccc(Cl)c4)c3)nc2c1	·	132.3	·	–	·	·
c1ccc(-c2ccccn2)nc1	–	–	–	–	–	–
CC12CCC3C(CCC4(O)CC(O)CCC34C=NO)C1(O)CCC2C1=COC(=O)C1 (stereo unspecified)	·	–	·	–	·	·
O=C(O)C(Cc1ccccc1)N1C(=O)c2c(Cl)c(Cl)c(Cl)c(Cl)c2C1=O (stereo unspecified)	·	–	–	–	–	85.9!
Cc1ccc(N=c2oc3cc(O)ccc3cc2C(N)=O)cc1	–	32.8	–	–	–	–
O=C(Cc1ccsc1)NC1CCN(Cc2noc(-c3ccccc3)n2)C1 (stereo unspecified)	·	·	·	–	·	·
CCCCCCCCCC(=O)NNC(=O)c1c(O)c2ccccc2n(CC)c1=O	–	–	97	–	–	101
O=C(NCc1nnnn1-c1ccc(F)cc1)c1ccccc1SC(F)F	·	·	·	–	·	·
COc1ccccc1N1CCN(c2cc(N3CCCC3)nc(C)n2)CC1	–	–	–	–	·	–
Cc1cc(N=Nc2ccccc2C(=O)O)c(C)c(C)c1O	–	150	–	–	45	–
CCn1cc(C(=O)O)c(=O)c2cc(F)c(N3CCN(C(=S)NC(=O)c4ccccc4)CC3)cc21	–	–	99	–	–	99
NC1=C(Cl)C(=O)c2ccc(S(N)(=O)=O)cc2C1=O	·	–	99	–	·	98
Cc1nc(Nc2ccc(Cl)cc2Cl)sc1C(=O)Nc1ccccc1	–	–	–	–	–	–
CCc1ccc(/C=C/C(=O)C2C(=O)c3ccccc3C2=O)cc1	–	–	100	–	–	97
O=C(Nc1ccc(Cl)c([N+](=O)[O-])c1)C(Sc1ccccc1)c1ccccc1 (stereo unspecified)	–	?	85.9	–	–	99.2
SMILES	VHR inh abs	PfHsp40 rescue	Sa RN4220 lethal	SSB-PriA inh	Mtb hypoxia inh	Sa ugtP lethal
Oc1ccc(Cc2ccc(O)c3ncccc23)c2cccnc12	·	·	·	72	·	·
CCN(CC)CCOc1ccc(C(=C(Cl)c2ccccc2)c2ccccc2)cc1	·	·	97!	·	·	–
CS(=O)(=O)c1ccc([C@@H](O)[C@@H](CF)NC(=O)C(Cl)Cl)cc1	·	–	·	–	·	·
COc1ccc(OC)c2c(C)cc(N3CCCN(C)CC3)nc12	–	–	–	44	–	–
O=C(NNC1=C(C(=O)C(F)(F)F)CCC1)c1ccccc1Cl	–	–	–	–	–	–
CC(=O)Nc1cccc(NC(=O)C2CCN(c3ccc(-c4ccc(F)cc4)nn3)CC2)c1	·	·	·	–	·	·
Cc1oncc1C(=O)Nc1ccc2c(c1)N(S(=O)(=O)c1ccccc1)CCC2	·	·	·	–	·	·
O=c1ccsn1Cc1ccccc1	–	–	–	–	–	88
COC(=O)C1=C(c2ccc(OC(F)(F)F)cc2)CC2CCC1N2C(=O)N1CCC(C)CC1 (stereo unspecified)	·	·	–	·	–	–
Cc1nc(SCc2ccc(F)cc2)[nH]c(=O)c1CC(=O)N1CCN(c2ccccc2Cl)CC1	·	·	·	–	·	·
CCCC1COC(Cn2cncn2)(c2ccc(C)cc2)O1 (stereo unspecified)	–	132	–	–	–	–
COc1ccc2c(c1)OC[C@H]1[C@H]2N2C(=O)c3cc(OC)c(OC)cc3NC(=O)[C@@]2(C)[C@H]1c1ccccc1	·	44	·	–	·	·
O=C(NCCCn1nc(-c2ccco2)ccc1=O)C1CC1	·	·	·	–	·	·
COc1ccccc1C(=O)Nc1ccc(C)cc1C(=O)c1ccccc1	–	–	–	–	–	93

Screening results (PubChem BioAssay)
